Results taken from PubChem BioAssay (NCATS).
Values joined by “and” are separate entries in the source; they are usually repeats but may differ in a detail not shown here. Equal entries are not always repeated. Results filed as inconclusive are left out. Active and inactive are the calls of the source. Calls follow the shape of the dose curve; as a rule, active = well fitted inhibition curve with a large enough effect; inconclusive = small, poorly fitted or top-dose-only effect; inactive = flat fitted curve, though single readings scatter. Numbered stars: 1 amine (or outer) side, 2 acyl side, 3 side chain; on linkers, the order of the positions; unused ones are H or OH. Bridge positions count the residues as written; N and C are the ends. Square brackets hold non-standard residues; d marks the D form. Peptide text beside a SMILES is read from it. I, II: the chains in the order shown. Actinocin(9to1) = Cc1c2oc3c(C)ccc(C(=O)[*:1])c3nc-2c(C(=O)[*:2])c(N)c1=O; NMeV = CN[C@H](C(=O)O)C(C)C; Sar = CNCC(=O)O
% is scaled to controls: 0 for no effect and ±100 for the full control effect; potency is read from the fitted curve at half-maximal effect.

These compounds were tested on KB-3-1 (assay: Cytotoxic Profiling of Annotated Libraries Using Quantitative High-Throughput Screening (AID 1296008; also: nearly all actives have a fitted effect of over 60% in size)). Conditions: Five cell lines viability, CellTiter-Glo ATP luminescence, 48-72 h; max response: hits give low values.
Description: Cell-based phenotypic screening is a commonly used approach to discover biological pathways, novel drug targets, chemical probes and high-quality hit-to-lead molecules. Many hits identified from high-throughput screening campaign are ruled out through a series of follow-up potency, selectivity/specificity, and cytotoxicity assays. Prioritization of molecules with little or no cytotoxicity for a more in-depth downstream evaluation influence the future direction of projects, so cytotoxicity profiling of the screening libraries at early stage is essential for increasing the likelihood of candidate success. […] For the annotated library, we also examined the primary targets and mechanistic pathways regularly associated with cell death. To our knowledge, this is the first study to use high-throughput screening to profile large libraries for cytotoxicity assessment in both normal and cancer cell lines. In summary, the results generated here constitutes a valuable resource for the scientific community and provides insight on identifying cytotoxic compounds with particular mechanisms of action, and prioritizing compounds with suitable cytotoxicity profile for further evaluation.
A pintool (Kalypsys) was used to transfer 23 nL of compound solution to the 1536-well assay plates. After 48 or 72 hr incubation at 37 degree Celsius, 5% CO2 and 95% humidity, 2.5 uL of CellTiter-Glo (Promega) was dispensed into each well using a dispenser (Aspect Automation, St. Paul, MN) with solenoid valves (Lee Valves, Westbrook CT). Plates were left at room temperature for 10 min before imaging the ATP-coupled luminescence using a ViewLux microplate imager (PerkinElmer, Waltham, MA).
In the case of CCOC(=O)COc1ccc2c(C)c(CCN(CC)CC)c(=O)oc2c1Cl, the max response is reported as 7.91% (inactive). In the case of CC[C@H](C)C(=O)O[C@H]1CCC=C2C=C[C@H](C)[C@H](CC[C@@H]3C[C@@H](O)CC(=O)O3)[C@H]21, the max response is reported as 3.96% (inactive). For C[C@]12CCC(=O)C=C1CC[C@H]1[C@@H]3CC[C@](O)(C(=O)CO)[C@@]3(C)C[C@H](O)[C@@]12F, the max response was 18.3% (inactive) and -1.2% (inactive). With OC[C@H]1O[C@H](O[C@]2(CCl)O[C@H](CCl)[C@@H](O)[C@@H]2O)[C@H](O)[C@@H](O)[C@H]1Cl the outcome was “inactive”. CCCCN1CCCC1C(=O)Nc1c(C)cc(C)cc1C (stereo not given) was tested, and the max response was -0.66% (inactive). For CCOC(=O)[C@H](CCc1ccccc1)N[C@@H](C)C(=O)N1Cc2ccccc2C[C@H]1C(=O)O, the max response was 21.9% (inactive). CC1(C)O[C@@H]2C[C@H]3[C@@H]4C[C@H](F)C5=CC(=O)CC[C@]5(C)[C@H]4[C@@H](O)C[C@]3(C)[C@]2(C(=O)CO)O1 was tested, and the max response was 28% (inactive). With OC(CCN1CCCCC1)(c1ccccc1)c1ccccc1 the max response was 16.8% (inactive). In the case of CN(C)CCCOc1nn(Cc2ccccc2)c2ccccc12, the max response is reported as -14.4% (inactive) and -24.2% (inactive). CCCCCCCCCCCCCCNCCO was tested, and the max response was 5.95% (inactive). In the case of CC(=O)OCC(=O)[C@@]1(O)[C@H](C)C[C@H]2[C@@H]3CCC4=CC(=O)C=C[C@]4(C)[C@@]3(F)[C@@H](O)C[C@@]21C, the outcome is reported as “inactive” and the max response is reported as 31.1% (inactive) and 2.64% (inactive). In the case of Cc1cc(N)c2cc(NC(=O)Nc3ccc4nc(C)cc(N)c4c3)ccc2n1, the max response is reported as -4.37% (inactive). With CCCCCCCCCCOCC(O)CN (stereo not given) the max response was -10.6% (inactive). With CC(=O)O[C@]1(C(C)=O)CC[C@H]2[C@@H]3C[C@H](C)C4=CC(=O)CC[C@]4(C)[C@H]3CC[C@@]21C the max response was 9.44% (inactive) and the outcome was “inactive”. CNC(=O)CN(CCN(CCN(CC(=O)[O-])CC(=O)NC)CC(=O)[O-])CC(=O)[O-].O.[Gd+3] was tested, and the max response was -5.37% (inactive) and -4.64% (inactive). In the case of O=C(O)CNC(=O)c1ccccc1, the max response is reported as -0.856% (inactive). In the case of COc1c(C)c2c(c(O)c1C/C=C(\C)CCC(=O)O)C(=O)OC2, the max response is reported as -17.8% (inactive). In the case of CC(=O)N(O)CCCCCNC(=O)CCC(=O)N(O)CCCCCNC(=O)CCC(=O)N(O)CCCCCN, the max response is reported as 1.85% (inactive). CN(C)CC/C=C1/c2ccccc2COc2ccc(CC(=O)O)cc21 was tested, and the max response was -7.2% (inactive). With CCOc1ccc(Cc2nccc3cc(OCC)c(OCC)cc23)cc1OCC the max response was 1.15% (inactive). In the case of CC(C)C[C@H]1C(=O)N2CCC[C@H]2[C@]2(O)O[C@](NC(=O)[C@@H]3C=C4c5cccc6[nH]c(Br)c(c56)C[C@H]4N(C)C3)(C(C)C)C(=O)N12, the max response is reported as 3.47% (inactive). With Cc1ccc(O)c2ncccc12 the max response was -5.97% (inactive). For CCCCOc1cc(C(=O)NCCN(CC)CC)c2ccccc2n1, the max response was 0.155% (inactive). For O=c1[nH]c(=O)n([C@H]2CCCO2)cc1F, the max response was 8.54% (inactive). With Oc1ccc(O)cc1 the max response was -4.96% (inactive). For COc1cc2c(cc1OC)[C@@H]1CC(=O)[C@@H](CC(C)C)CN1CC2, the max response was 20.8% (inactive). In the case of C[C@@H](CN(C)C)CN1c2ccccc2Sc2ccccc21, the max response is reported as -9.85% (inactive). For CC(C)COC(=O)OCN1C(=O)CN(CCN2CC(=O)N(COC(=O)OCC(C)C)C(=O)C2)CC1=O, the max response was 6.86% (inactive). For Oc1c(I)cc(Cl)c2cccnc12, the max response was -8.86% (inactive). CC(C)(C)CC(C)(C)c1ccc(OCCOCC[N+](C)(C)Cc2ccccc2)cc1 was tested, and the Potency was 20.6 µM (active). In the case of N[C@@H](Cc1cnc[nH]1)C(=O)O, the max response is reported as 2.19% (inactive). With NC[C@H]1O[C@H](O[C@H]2[C@H](O)[C@@H](O[C@H]3O[C@H](CO)[C@@H](O)[C@H](N)[C@H]3O)[C@H](N)C[C@@H]2N)[C@H](N)[C@@H](O)[C@@H]1O the max response was -1.35% (inactive) and -3.36% (inactive). In the case of Cc1c2oc3c(C)ccc(C(=O)N[C@@H]4C(=O)N[C@H](C(C)C)C(=O)N5CCC[C@H]5C(=O)N(C)CC(=O)N(C)[C@@H](C(C)C)C(=O)O[C@@H]4C)c3nc-2c(C(=O)N[C@@H]2C(=O)N[C@H](C(C)C)C(=O)N3CCC[C@H]3C(=O)N(C)CC(=O)N(C)[C@@H](C(C)C)C(=O)O[C@@H]2C)c(N)c1=O (I: T[dV]P[Sar][NMeV] / II: T[dV]P[Sar][NMeV]; ester I:1-I:C, II:1-II:C; linker I:N-II:N via Actinocin(9to1)), the Potency is reported as 0.0206 µM (active). CC(C)COC(=O)c1ccc(N)cc1 was tested, and the max response was 12.1% (inactive). CCCCCCc1ccc(O)cc1O was tested, and the max response was 0.129% (inactive). COC(=O)[C@@H]1CC2=CC(=O)CC[C@]2(C)[C@@]23O[C@@H]2C[C@@]2(C)[C@@H](CC[C@@]24CCC(=O)O4)[C@H]13 was tested, and the max response was -7.46% (inactive). For C1CCc2nnnn2CC1, the max response was 18.9% (inactive). For O=C(COc1ccc(Cl)cc1)N1CCN(Cc2ccc3c(c2)OCO3)CC1, the max response was -11.1% (inactive).
